The values that follow come from PubChem BioAssay AID2685 (National Center for Advancing Translational Sciences (NCATS), 2010).

Among all 320,000 compounds or so, about 2,100 (0.66%) were called active. Roughly 53% stayed inconclusive and do not appear here. The sample holds actives, similar compounds and a random draw of the others, so the mix is not that of the screen. Calls follow the shape of the dose curve; as a rule, active = well fitted inhibition curve with a large enough effect in the signal ratio, with a control signal flat (not every such curve was filed as active); inconclusive = small, poorly fitted or top-dose-only effect, or effect the other way, or a change in a side signal; inactive = flat fitted curve, though single readings scatter; the % refers to the signal ratio.
Potency is read from the fitted curve at half-maximal effect.

The nature of the experiment: qHTS Assay for Lipid Storage Modulators in Drosophila S3 Cells.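 As to cell number change: cells counted by Cell Tracker Red CMTPX staining in the red channel.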 As to lipid storage change, negative = inhibition: % is scaled to controls: 0 for no effect and ±100 for the full control effect. The note with it: BODIPY lipid droplet fluorescence, 18-24 h, cells fed with added oleic acid; cell number change: measured here: cell count max response; series mostly up to 46.1 µM; lipid storage change, negative = inhibition: at the top concentration. The procedure, abridged: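 Drosophila S3 cells loaded with oleic acid (400 uM, as added) and compounds at several concentrations; lipid droplets imaged by 488-nm laser-scanning cytometry, 500–530 nm intensity and object ratio to cell channel. Percent activity normalized to 20 uM Triacsin C.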
(In general: In qHTS, concentration-response curves come from the screen itself.)
Consider `COc1cccc(NC(=O)Cn2nnc(C(=O)Nc3ccccc3)c2N)c1`, for which the “lipid storage change, negative = inhibition” value is 6.84% (inactive) and the cell number change was found to be -18.5%. Consider `CC1=C(C)CC(C(=O)NNC(=O)c2csc(C)c2C)C(C(=O)O)C1` (stereo not given), for which the “lipid storage change, negative = inhibition” value was 5.9% (inactive) and the cell number change amounted to -1.11%. For `C/C(=N\Nc1cc(N2CCOCC2)nc(C)n1)c1ccc(F)cc1`, the molecule was classed as inactive and the cell number change was -23.7%. Turning to `Cc1ccc(-n2c(C)cc(/C=N/NC(=O)c3ccncc3)c2C)cc1`, the molecule was classed as inactive. Consider `O=C(CCN1CCCCCC1)Nc1ccc(F)cc1`, for which the “lipid storage change, negative = inhibition” value is -0.0849% (inactive) and the cell number change came to -3.75%. With `Cc1cccc(NC(=O)C2CCCN2C(=O)Oc2ccccc2)c1` (stereo not given), the “lipid storage change, negative = inhibition” value was -0.0768% (inactive) and the cell number change was -1.72%. As to `CCOc1ccc(NC(=O)CNS(=O)(=O)c2c(C)cc(C)cc2C)cc1`, the Potency was 0.92 µM (active). For the molecule `CCCNC(=O)c1ccccc1NC(=O)CN(c1ccccc1)S(=O)(=O)N(C)C`, the “lipid storage change, negative = inhibition” value was -15.5% (inactive) and the cell number change was -16.1%. The corresponding values for `COc1cc2c(cc1OC)CN(c1ccc(-c3ccccc3OC)nn1)CC2` are -6.67% (inactive) and -18%. As for `COc1ccc(Br)cc1CN(C)C(=O)Cc1ccc(OC)c(S(=O)(=O)N2CCOCC2)c1`, the Potency is 10.3 µM (active) and the cell number change was found to be 30.1%.

`O=C(CSc1ccc(F)cc1)N1CCOCC1`: the “lipid storage change, negative = inhibition” value was -1.33% (inactive) and the cell number change was 7.13%. As for `Cc1ccc(C(=O)NCC(=O)OCC(=O)Nc2ccc(Cl)cn2)cc1`, the Potency was 3.66 µM (active) and the cell number change was -28.4%. `Cc1nn(C)c(Cl)c1C(=O)NCC(=O)NCc1ccccc1`: the “lipid storage change, negative = inhibition” value was -13.1% (inactive) and the cell number change is -13%.

With `Cc1[nH]c2ccccc2c1/C=N/NC(=O)C1CC1(c1ccccc1)c1ccccc1` (stereo not given), the “lipid storage change, negative = inhibition” value was -4.99% (inactive) and the cell number change is -28.5%. Regarding `Cc1cc2c(cc1S(=O)(=O)N(C)c1ccccc1)NC(=O)CO2`, the molecule was classed as inactive and the cell number change was determined as -11.6%.

Take `CC(C)CCN(C(=S)Nc1cccc(C(F)(F)F)c1)C(C)c1ccccn1` (stereo not given): the Potency is 32.6 µM (active) and the cell number change was -20.3%. As for `COc1cc(NC(=O)CCc2nnc3ccc(N4CCN(c5cccc(OC)c5)CC4)nn23)cc(OC)c1`, the molecule was classed as inactive and the cell number change is -21.5%. As for `O=C(Cn1cc(S(=O)(=O)Cc2ccccc2)c2ccccc21)N1CCOCC1`, the “lipid storage change, negative = inhibition” value was 10.8% (inactive) and the cell number change was 6.54%. Regarding `CCc1ccc(NC(=O)CSc2nc(=O)n(CCCN3CCOCC3)c3c2CCCC3)cc1`, the Potency is 14.6 µM (active) and the cell number change is -8.01%. Turning to `O=C(NC1CCCC1)C(c1ccccc1)N(Cc1cccnc1)C(=O)Cc1cccs1` (stereo not given), the “lipid storage change, negative = inhibition” value is 17.7% (inactive) and the cell number change was -1.03%. For `COc1ccc(CN(CC(=O)NC2CCCC2)C(=O)CCC(=O)Nc2cc(C)on2)cc1`, the “lipid storage change, negative = inhibition” value was 6.13% (inactive) and the cell number change is 2.01%. As for `CC1CN(C(=O)CN2C(=O)c3ccccc3C2=O)CC(C)O1` (stereo not given), the Potency is 23.1 µM (active) and the cell number change was -24.9%. On to `Cc1c([N+](=O)[O-])c([N+](=O)[O-])nn1CC(=O)NCCc1ccccc1`, for which the “lipid storage change, negative = inhibition” value is -10.5% (inactive) and the cell number change worked out at 2.95%. Turning to `COC(=O)C(C)N(C(=O)c1cccc(Cl)c1)c1c(C)cccc1C` (stereo not given), the result was inactive. `N#CC[C@H](Cc1ccccc1)N1CC[C@@H](NC(=O)OCc2ccccc2)CCC1=O`: the “lipid storage change, negative = inhibition” value was -12.3% (inactive) and the cell number change was 8.98%. For the molecule `O=C(C1=C(O)C(=O)N(CCc2ccccc2)C1c1cccs1)c1ccco1` (stereo not given), the outcome was inactive. `CN(C(=O)CC1C(=O)NCCN1Cc1ccc(F)c(F)c1)C1CCOCC1` (stereo not given): the “lipid storage change, negative = inhibition” value was 28.1% (inactive) and the cell number change is 1.07%. Take `COc1ccc(OC)c(NC(=O)CCN2CCCCC2)c1`: the “lipid storage change, negative = inhibition” value was -44.8% (inactive) and the cell number change is -3.94%. The corresponding values for `CC(=O)Nc1ccc(Nc2c([N+](=O)[O-])c(=O)n(-c3ccccc3)c3ccccc23)cc1` are 2.41% (inactive) and 12.5%. Regarding `O=C(O)CSC1c2ccccc2C(=O)N1Cc1ccccc1` (stereo not given), the “lipid storage change, negative = inhibition” value was 11% (inactive) and the cell number change is -11.8%. The corresponding values for `O=C(Nc1nc(-c2cccs2)cs1)C1=COCCO1` are 6.6% (inactive) and -0.427%.

With `O=C(CCCN1C(=O)/C(=C/c2cccs2)SC1=S)NNC(=O)c1ccccc1O`, the Potency is 6.51 µM (active) and the cell number change is -24.1%.

In the case of `COc1ccc(C(O)(C(=O)NNc2ccc(C)cc2)c2cccs2)cc1` (stereo not given), the Potency is 32.6 µM (active) and the cell number change is 10.5%.

For the molecule `CCCOc1ccc(C(=O)O/N=C(\CC)c2ccc(C)cc2)cc1`, the “lipid storage change, negative = inhibition” value was 17.6% (inactive) and the cell number change came to 8.23%. As to `O=C1OCCC1Sc1nnc(-c2ccc3c(c2)OCO3)o1` (stereo not given), the “lipid storage change, negative = inhibition” value is 5.11% (inactive) and the cell number change is 15.3%. As for `CCOC(=O)c1nn(-c2ccc(C)c(C)c2)c(=O)c(C#N)c1C`, the result was inactive and the cell number change amounted to -19.4%.

As to `CCCN1C(=O)C2C(C(=O)Nc3cccc(OC)c3)C3C=CC2(O3)C1C(=O)NC1CCCCC1` (stereo not given), the molecule was called inactive and the cell number change was found to be 1.47%. Take `CCc1c(C)sc(NC(=O)c2cc(C(C)C)on2)c1C#N`: the “lipid storage change, negative = inhibition” value is 4.2% (inactive) and the cell number change is 4.86%. With `O=C(COC(=O)c1ccco1)c1ccc(S(=O)(=O)N2CCCCC2)cc1`, the outcome was inactive and the cell number change was found to be -13.5%. With `Cc1nn(-c2ccccc2)c(Cl)c1/C=N/NC(=O)CNc1n[nH]c(=O)[nH]c1=O`, the molecule was called inactive and the cell number change worked out at 11.6%. Consider `CC(=O)Nc1ccc(S(=O)(=O)NCCC(=O)NCCCc2ccccc2)cc1`, for which the Potency is 1.64 µM (active) and the cell number change was 6.57%.

Consider `CC(=O)C(=Nc1ccccc1Cl)NNc1ccc(Cl)cc1`, for which the Potency is 23.1 µM (active) and the cell number change was -39.5%. Consider `COc1ccc(N(CC(=O)NCCSC2CCCCC2)S(=O)(=O)c2ccccc2)cc1OC`, for which the call was inactive and the cell number change is -12.6%.

With `COC(=O)COc1ccc(NC(=O)Cn2nc(-c3ccccc3)c3ccccc3c2=O)cc1`, the “lipid storage change, negative = inhibition” value was -8.81% (inactive) and the cell number change was 0.0736%. For `Cc1cccc(/C=C/c2nc3ccccc3c(=O)[nH]2)c1`, in that order: -2.08% (inactive) and -2.24%. As to `Nc1ncc(-c2nnnn2-c2ccc(Cl)cc2)c(-c2ccc(Cl)cc2)n1`, the “lipid storage change, negative = inhibition” value is -8.48% (inactive) and the cell number change was 22.6%. For `O=C(CSc1nc2ccccc2[nH]1)N1c2ccccc2Sc2ccccc21`, the Potency was 16.4 µM (active) and the cell number change came to -14%.
